Source: PubChem (Broad Institute)
NFkB SMM: binds human NF-kappa-B p105 on microarray | Small molecule microarray, anti-His fluorescence binding | calls only | actives 1.3% (n = 17,000);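 active = spot fluorescence over background significantly raised, with a chance value under 7% in all four replicate spots of the compound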;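 note: probe protein is his-tagged human p50 processed subunit at 1 µg/ml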
Target sequence (P19838 1-433 limits assumed): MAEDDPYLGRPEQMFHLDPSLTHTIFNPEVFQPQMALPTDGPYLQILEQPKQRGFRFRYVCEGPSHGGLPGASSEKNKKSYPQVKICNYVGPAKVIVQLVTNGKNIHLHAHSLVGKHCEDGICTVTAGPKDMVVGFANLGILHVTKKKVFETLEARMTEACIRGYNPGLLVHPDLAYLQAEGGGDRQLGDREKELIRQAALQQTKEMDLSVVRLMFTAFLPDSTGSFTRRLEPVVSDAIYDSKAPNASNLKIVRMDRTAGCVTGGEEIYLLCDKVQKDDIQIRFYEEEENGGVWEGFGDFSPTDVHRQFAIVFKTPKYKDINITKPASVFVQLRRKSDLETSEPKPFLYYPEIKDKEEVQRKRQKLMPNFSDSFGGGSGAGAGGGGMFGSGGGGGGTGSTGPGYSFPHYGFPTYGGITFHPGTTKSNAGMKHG
mut p53 SMM: binders of human mutant p53 | small molecule microarray binding, anti-GST fluorescence | calls only | actives 0.4% (n = 17,000) | AID 624136;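 active = compounds whose four printed spots each glow above background more than chance allows, each with a p-value under 7%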
c-Myc SMM: binders of human c-Myc. small molecule microarray, His-c-Myc binding, anti-His fluorescence. actives 1.5% (n = 17,000). calls only. AID 624141. P01106;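 active = spot fluorescence over background with P-value below 7% in all four replicate spots, showing protein binding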
STAT3 binder: binders of human STAT3. Small molecule microarray, His-STAT3 binding, anti-His fluorescence. P40763. actives 0.2% (n = 17,000). calls only;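 active = compounds whose four printed spots each show fluorescence over background unusually high for their array block, chance value under 7%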
Each line names hits and unclear results; the compound was inactive in the other large screens. The list is not random: actives were taken first. Their share in the collection is about 2.5%.

C[C@H]1CCCCO[C@H](CN(C)C(=O)CCC(F)(F)F)[C@@H](C)CN([C@@H](C)CO)C(=O)c2cc(NS(C)(=O)=O)ccc2O1	NFkB SMM active, c-Myc SMM active
CC/C=C\C/C=C\C/C=C\C/C=C\C/C=C\C/C=C\CCC(=O)O	none
C[C@H](CO)N1C[C@H](C)[C@@H](CN(C)S(=O)(=O)c2cccs2)Oc2ccc(NS(=O)(=O)c3ccc(Cl)cc3)cc2CC1=O	none
Cc1ccccc1C(=O)NCCc1nc2ccccc2[nH]1	none
COCCOC(=O)N1C(=O)[C@@]2(c3cc(C#CCC(C(=O)OC)C(=O)OC)ccc31)[C@H](c1ccc(OCCO)cc1)N1[C@H](c3ccccc3)[C@H](c3ccccc3)OC(=O)[C@H]1[C@@H]2C(=O)N1CCN(c2ncccn2)CC1	NFkB SMM active
O=C(CSc1nc(O)cc(=O)n1-c1ccccc1)N1CCc2ccccc21	mut p53 SMM active
CCOc1cc(C(=O)O)cc(I)c1OCC(=O)O	NFkB SMM active, c-Myc SMM active
COc1ccc(Cl)cc1NC(=S)NCCn1cc(Cl)cn1	c-Myc SMM active
C=CCSC1=N[C@@]2(COCc3ccc(OC)cc3)Oc3ccccc3[C@H]([C@H]2CO[Si](C)(C)C(C)(C)C)N1C(=O)c1ccccc1	none
C[C@@H]1CN([C@@H](C)CO)C(=O)c2cc(NS(C)(=O)=O)ccc2O[C@@H](C)CCCCO[C@@H]1CN(C)C(=O)CCC(F)(F)F	c-Myc SMM active
COCCOC(=O)N1C(=O)[C@@]2(c3ccccc31)[C@H](C(=O)N1CCN(c3ncccn3)CC1)[C@H]1C(=O)O[C@H](c3ccccc3)[C@H](c3ccccc3)N1[C@@H]2c1ccc(OCCO)cc1	none
Cc1ccc(-c2nc(SCC(=O)Nc3cccc(Br)c3)n[nH]2)cc1	none
C[C@@H]1CCCCO[C@H](CN(C)Cc2ccccc2)[C@@H](C)CN([C@@H](C)CO)C(=O)c2cc(NS(=O)(=O)c3cccs3)ccc2O1	none
Cc1cc(Cl)ccc1OCC(O)CN1CCC(CN2C(=O)c3cccc4cccc(c34)C2=O)CC1 (configuration not stated)	none
C[C@@H]1CN([C@@H](C)CO)C(=O)Cc2cc(NC(=O)NC3CCCCC3)ccc2O[C@@H]1CN(C)C(=O)Nc1ccc2c(c1)OCO2	none
O=C1O[C@@H](c2ccccc2)[C@@H](c2ccccc2)N2[C@@H](c3ccc(OCCO)cc3)[C@]3(C(=O)Nc4ccc(C#CC5=CCCCC5)cc43)[C@@H](C(=O)N3CCCCCCC3)[C@H]12	mut p53 SMM active, STAT3 binder active
COc1cc2c(cc1OC)CN(C(=O)[C@H]1[C@@H]3C(=O)O[C@@H](c4ccccc4)[C@@H](c4ccccc4)N3[C@@H](c3ccccc3OCCO)[C@]13C(=O)Nc1ccc(C#CC4=CCCCC4)cc13)CC2	NFkB SMM active
NC(=O)[C@@H]1[C@H]2C(=O)O[C@H](c3ccccc3)[C@H](c3ccccc3)N2[C@H](c2ccc(OCCO)cc2)[C@@]12C(=O)Nc1ccc(C#CC3(O)CCCCCC3)cc12	none
C=CCOC(=O)[C@H]1[C@@H]2C(=O)O[C@@H](c3ccccc3)[C@@H](c3ccccc3)N2[C@@H](c2ccc(OCCOC(=O)[C@@H]3C[C@@H]4C(=O)N5CCC[C@H]5C(=O)N4[C@@H]3c3ccc(O)cc3)cc2)[C@]12C(=O)Nc1ccc(I)cc12	none
C[C@H]1CN([C@@H](C)CO)C(=O)c2cccc(NS(=O)(=O)c3ccc(F)cc3)c2O[C@@H]1CN(C)C(=O)NC1CCCCC1	none
Cc1ccc(S(=O)(=O)N2CCC[C@H]2Cn2cc(CN3C(=O)COC[C@H]3c3ccccc3)nn2)cc1	mut p53 SMM active
OCCN(CCO)Cc1ccc(Br)cc1	mut p53 SMM active
C=C1CC[C@@]2(OC1)O[C@H]1CC3[C@@H]4CC=C5C[C@H](O[C@@H]6OC[C@H](O)[C@H](O)[C@H]6O[C@@H]6O[C@@H](C)[C@H](O)[C@@H](O)[C@H]6O)C[C@@H](O)[C@]5(C)C4CC[C@]3(C)[C@H]1[C@@H]2C (some centres not stated)	NFkB SMM active, c-Myc SMM active
C[C@@H]1CN([C@@H](C)CO)C(=O)c2cc(NC(=O)Nc3ccc(F)cc3)ccc2O[C@@H](C)CCCCO[C@H]1CN(C)C(=O)c1ccccc1	none
CC1(C)CC[C@]2(C(=O)O[C@@H]3O[C@H](CO)[C@@H](O)[C@H](O)[C@H]3O)CC[C@]3(C)C(=CCC4[C@@]5(C)CC[C@H](O[C@@H]6OC[C@H](O)[C@H](O)[C@H]6O[C@@H]6O[C@H](CO)[C@@H](O)[C@H](O)[C@H]6O[C@@H]6OC[C@H](O)[C@H](O)[C@H]6O)[C@@](C)(CO)C5CC[C@]43C)C2C1 (some centres not stated)	NFkB SMM active
CC1OC(OC2C(CO)OC(OC(=O)[C@]34CCC(C)(C)CC3C3=CCC5[C@@]6(C)CC[C@H](OC7OC(C)C(OC8OCC(O)(COC9OCC(O)C(OC%10OCC(OC%11OCC(O)(CO)C%11O)C(O)C%10O)C9O)C8O)C(O)C7O)C(C)(C)C6CC[C@@]5(C)[C@]3(C)CC4)C(O)C2O)C(O)C(O)C1O (some centres not stated)	NFkB SMM active, c-Myc SMM active
C[C@H](CO)N1C[C@H](C)[C@H](CN(C)Cc2ccc(F)cc2)Oc2ncccc2C1=O	none
O=C(O)CNS(=O)(=O)c1cc(Cl)c(Cl)cc1Cl	NFkB SMM active, mut p53 SMM active, c-Myc SMM active
N#Cc1ccc(-c2cccs2)nc1SCC(=O)Nc1sc2c(c1C#N)CCCC2	c-Myc SMM active
Cc1cc(C)n(CC(O)Cn2ccc3ccccc32)n1 (configuration not stated)	NFkB SMM active, c-Myc SMM active
O=C1O[C@H](c2ccccc2)[C@H](c2ccccc2)N2[C@H]1[C@@H](C(=O)N1CCCCCCC1)[C@]1(C(=O)Nc3ccc(C#CC4(O)CCCCCC4)cc31)[C@H]2c1ccc(OCCO)cc1	NFkB SMM active, mut p53 SMM active, c-Myc SMM active
COc1cc2c(cc1OC)CN(C(=O)[C@@H]1[C@H]3C(=O)O[C@H](c4ccccc4)[C@H](c4ccccc4)N3[C@H](c3ccc(OCCO)cc3)[C@@]13C(=O)Nc1ccccc13)CC2	none
Cc1cc(C)c(OCC(=O)Nc2ccc(C)cc2[N+](=O)[O-])c(Cl)c1	none
C[C@@H]1CCCCO[C@@H](CN(C)C(=O)Nc2cccc3ccccc23)[C@H](C)CN([C@@H](C)CO)C(=O)c2cc(NS(=O)(=O)c3cccs3)ccc2O1	none
C[C@H](CO)N1C[C@H](C)[C@@H](CN(C)CC2CCCCC2)OCCCC[C@H](C)Oc2ccc(NC(=O)Nc3cccc4ccccc34)cc2C1=O	NFkB SMM active
C=CCOC(=O)[C@@H]1[C@H]2C(=O)O[C@H](c3ccccc3)[C@H](c3ccccc3)N2[C@H](c2ccc(OCCOC(=O)[C@@H]3C[C@@H]4C(=O)N[C@@H](CC(C)C)C(=O)N4[C@@H]3c3ccc(O)cc3)cc2)[C@@]12C(=O)Nc1ccc(I)cc12	none
C[C@H](CO)N1C[C@H](C)[C@@H](CN(C)Cc2ccc(C(=O)O)cc2)OCCCC[C@H](C)Oc2ccc(NC(=O)Nc3ccc(F)cc3)cc2C1=O	none
